{"source": "paper PMC10726135", "about": "“HNF4α isoforms regulate the circadian balance between carbohydrate and lipid metabolism in the liver”", "note": "In all, about 18,000 sequences were measured (“log2 normalized intensity”: median about 0.39, highest 2% from about 6.6 on). The list comes from a sample in which the highest values are over-represented; it also holds similar and randomly drawn sequences."}
{"molecular_target": "T1, HNF4alpha2 (COS-7 nuclear extract) (Homo sapiens, UniProt P41235 1-474)", "T1 sequence": "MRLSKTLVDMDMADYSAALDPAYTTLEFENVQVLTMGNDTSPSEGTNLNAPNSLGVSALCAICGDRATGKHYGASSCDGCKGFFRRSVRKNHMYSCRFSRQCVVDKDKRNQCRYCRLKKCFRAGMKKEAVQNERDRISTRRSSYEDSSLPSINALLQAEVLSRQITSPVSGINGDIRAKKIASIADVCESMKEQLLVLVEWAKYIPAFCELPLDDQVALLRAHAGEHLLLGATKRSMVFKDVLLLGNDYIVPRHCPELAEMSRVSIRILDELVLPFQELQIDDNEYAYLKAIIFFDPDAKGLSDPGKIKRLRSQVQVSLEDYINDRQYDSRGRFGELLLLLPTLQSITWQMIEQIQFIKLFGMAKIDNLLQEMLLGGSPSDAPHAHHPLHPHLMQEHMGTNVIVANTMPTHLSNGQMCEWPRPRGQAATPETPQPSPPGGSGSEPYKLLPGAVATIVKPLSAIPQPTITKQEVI", "assay": "protein-binding microarray; COS-7 nuclear extract on double-stranded Agilent 4x180k PBM; binding buffer, salt, pH and temperature not given in the material; high values mean tight binding", "conditions": "chain copies: 2; label: 3' end of strand 1 on the slide; dsDNA, one strand shown", "summary_of_the_method": "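A custom Agilent SurePrint G3 4x180k array, spotted in quadruplicate with ~44,000 test sequences as ~60-nt oligonucleotides made double-stranded, was incubated with nuclear extracts. The extracts came from COS-7 cells transiently transfected by CaPO4 with a human HNF4α isoform expression vector. Bound HNF4α was imaged on an Agilent G2565CA scanner at 2-µm resolution, and the binding signal was taken as Agilent software's background-corrected, normalized gProcessedSignal.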", "units": {"binding signal": "log2 normalized intensity"}}
{"sequence": "TGCCTCTTTTCTGCTTTTGGAATTTGACCTGCCTAGGGAGATTAGAGTATCGGTCGA", "binding signal": 7.84}
{"sequence": "TGCCCTGGACATATTTGTCTTCCTATCTCCGCCTAGGGAGATTAGAGTATCGGTCGA", "binding signal": 0.887}
{"sequence": "TTACTCATGTGGTCCTAAGACTAACCTTTGGCCTAGGGAGATTAGAGTATCGGTCGA", "binding signal": 3.37}
{"sequence": "CCCATCCAAAGGTCAGCAATCTCAAAGACTGCCTAGGGAGATTAGAGTATCGGTCGA", "binding signal": 2.36}
{"sequence": "CTTCCCAGCTGCTGGTCAAAGGGCATTACTGCCTAGGGAGATTAGAGTATCGGTCGA", "binding signal": 4.94}
{"sequence": "TGGGGTATCAGGTGGTGATGGTGGGAGGGAGCCTAGGGAGATTAGAGTATCGGTCGA", "binding signal": 0.113}
{"sequence": "CATGCTCCCCACCCCCAACTTCCCCAACCCGCCTAGGGAGATTAGAGTATCGGTCGA", "binding signal": 6.67}
{"sequence": "GAGGACTTTGGCCTTTTGTGAGATATGGACGCCTAGGGAGATTAGAGTATCGGTCGA", "binding signal": 3.45}
{"sequence": "TGGTGGCACAGGGAATGGCTCGTATGAATGGCCTAGGGAGATTAGAGTATCGGTCGA", "binding signal": 0.46}
{"sequence": "GAGTACTTGGACTTTAACCTTTAGATTACTGCCTAGGGAGATTAGAGTATCGGTCGA", "binding signal": 7.31}
{"sequence": "TCTGATCCCAATTTATCTTTCCAGATTGTTGCCTAGGGAGATTAGAGTATCGGTCGA", "binding signal": 0.501}
{"sequence": "TTTGAACACCTCTTCTTTCTTCTCTGGTACGCCTAGGGAGATTAGAGTATCGGTCGA", "binding signal": 1.58}
{"sequence": "ATTGGGTCCACACATTCCTAGACCTTTGACGCCTAGGGAGATTAGAGTATCGGTCGA", "binding signal": 3.26}
{"sequence": "ATCTCCCAGTTCTTTTGACCTTTGCCTCATGCCTAGGGAGATTAGAGTATCGGTCGA", "binding signal": 7.95}
{"sequence": "GAATTTCATTTTGCTCTTTGTTCAGATACAGCCTAGGGAGATTAGAGTATCGGTCGA", "binding signal": 1.33}
{"sequence": "TCCTATTCGGTGCTGACCTTTGTTCACATTGCCTAGGGAGATTAGAGTATCGGTCGA", "binding signal": 5.89}
{"sequence": "TCTTTAGGCCAAACAAAAATATGGACTTTGGCCTAGGGAGATTAGAGTATCGGTCGA", "binding signal": 5.84}
{"sequence": "GGGTGAAAGGGACTCATCTCCAAACGAGACGCCTAGGGAGATTAGAGTATCGGTCGA", "binding signal": -0.986}
{"sequence": "AATTCACGTCATTTTGTCACCTACATGTGAGCCTAGGGAGATTAGAGTATCGGTCGA", "binding signal": 1.67}
{"sequence": "GTCTGCTGCCCAGACACACAATATTATGTTGCCTAGGGAGATTAGAGTATCGGTCGA", "binding signal": -0.79}
{"sequence": "CAAAGCCCCTTTCCACTCTACCGTCCTCCCGCCTAGGGAGATTAGAGTATCGGTCGA", "binding signal": 1.91}
{"sequence": "CACCCCCATCTATGCACTCTCACCTTGGGGGCCTAGGGAGATTAGAGTATCGGTCGA", "binding signal": 0.591}
{"sequence": "AGATCAGATGGGGTGAACTTTGGACCACATGCCTAGGGAGATTAGAGTATCGGTCGA", "binding signal": 7.41}
{"sequence": "TCTTTTCTAAGACATAACACAGGTGACCTTGCCTAGGGAGATTAGAGTATCGGTCGA", "binding signal": 4.03}
{"sequence": "ATTACATATTAACCTTTGCCCCAGCTGTCAGCCTAGGGAGATTAGAGTATCGGTCGA", "binding signal": 5.74}
{"sequence": "TAAGAGCTATCAATGACCCATGTTTGCCCTGCCTAGGGAGATTAGAGTATCGGTCGA", "binding signal": 3}
{"sequence": "GCATCAGGGTCCACAAGGGTTTAAATCTGAGCCTAGGGAGATTAGAGTATCGGTCGA", "binding signal": 1.03}
{"sequence": "AATTGACCTTTGATCACTCATGGGCAAGATGCCTAGGGAGATTAGAGTATCGGTCGA", "binding signal": 5.65}
{"sequence": "AGTGGAGAAATAACATTAATGGAAATGCCTGCCTAGGGAGATTAGAGTATCGGTCGA", "binding signal": -0.84}
{"sequence": "TGCTCTCTCATGCCCTTTGCCTCCCTGCATGCCTAGGGAGATTAGAGTATCGGTCGA", "binding signal": 3.45}
{"sequence": "CGCTCTGAGTGACCTTTCACCCGCGCCCAGGCCTAGGGAGATTAGAGTATCGGTCGA", "binding signal": 5.48}
{"sequence": "CTGCTTTTGGAATTTGACCTCATTTGCTCCGCCTAGGGAGATTAGAGTATCGGTCGA", "binding signal": 5.7}
{"sequence": "CCCTTTGACCTCTGCTTCCTGCTACAGAGCGCCTAGGGAGATTAGAGTATCGGTCGA", "binding signal": 1.87}
{"sequence": "TACATTGAACTTTGAACACCTCTTCTTTCTGCCTAGGGAGATTAGAGTATCGGTCGA", "binding signal": 4.75}
{"sequence": "GAATGACTTTGGGGAAATGACCTTTGTCCAGCCTAGGGAGATTAGAGTATCGGTCGA", "binding signal": 8.8}
{"sequence": "TTGAAGCAGAGTGTCCCATATCACATTTTAGCCTAGGGAGATTAGAGTATCGGTCGA", "binding signal": 0.955}
{"sequence": "CTTTTTGACCTTGCAGTGGCAAGGCAAAAGGCCTAGGGAGATTAGAGTATCGGTCGA", "binding signal": 1.56}
{"sequence": "TTTGAAAGAAAGAGACCTTTACCCTGACCTGCCTAGGGAGATTAGAGTATCGGTCGA", "binding signal": 3.55}
{"sequence": "CCACTCTTTTTTAGACTTTGACCTCCATATGCCTAGGGAGATTAGAGTATCGGTCGA", "binding signal": 7.61}
{"sequence": "CACCTTCTTCCTAGGCAATCCCATGACCTTGCCTAGGGAGATTAGAGTATCGGTCGA", "binding signal": 3.25}
{"sequence": "GTTAGGAAACACTCTGTTTGTAAAGTCTACGCCTAGGGAGATTAGAGTATCGGTCGA", "binding signal": 0.577}
{"sequence": "GTTAAAGTTGCCTGATGACAACTGAATGTGGCCTAGGGAGATTAGAGTATCGGTCGA", "binding signal": 0.26}
{"sequence": "TAGGTTTGTGAGTCCAAAGGTCAGCCGGGGGCCTAGGGAGATTAGAGTATCGGTCGA", "binding signal": 7.74}
{"sequence": "CTTGTCCTTGACCCTTCCTCCCATTTGCTGGCCTAGGGAGATTAGAGTATCGGTCGA", "binding signal": 2.29}
{"sequence": "GGCGGCTAGTGTACAGGTGACCTTTGGAATGCCTAGGGAGATTAGAGTATCGGTCGA", "binding signal": 8.95}
{"sequence": "TCTCGGTCAAACCTTTGACCCTTTATAATCGCCTAGGGAGATTAGAGTATCGGTCGA", "binding signal": 5.95}
{"sequence": "CAGTCACAGCAGTGGACTTTGACCTTGGCAGCCTAGGGAGATTAGAGTATCGGTCGA", "binding signal": 10.2}
